Results as given in PubChem BioAssay (EPA / NIEHS).
Calls of active or inactive are those of the source. The calls were made as follows: active = hit-call score of the fitted dose curve at least 0.9, where 1 is the maximum; inactive = score below 0.9.

What was measured:
[1] = BSK_CASM3C_SRB: Viability Assessment in the BioMAP Diversity Plus: CASM3C Assay (AID 2283050); details: primary human coronary artery smooth muscle cells;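 also: cells exposed to compound for 24 h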
[2] = read-out: Thrombomodulin, THBD (gene 7056); assay: BSK_CASM3C_Thrombomodulin: BioMAP Diversity Plus: CASM3C Assay for Thrombomodulin Biomarker Activity (AID 2283051); details: primary human coronary artery smooth muscle cells; actives raise or lower the signal;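 also: thrombomodulin protein level measured by ELISA 24 h after dosing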
[3] = read-out: Tissue Factor, F3 (gene 2152); assay: BSK_CASM3C_TissueFactor: BioMAP Diversity Plus: CASM3C Assay for Tissue Factor Biomarker Activity (AID 2283052); details: primary human coronary artery smooth muscle cells; actives raise or lower the signal;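 also: cell surface tissue factor protein level read by ELISA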
[4] = read-out: Interferon-gamma inducible Protein 10 (IP10), CXCL10 (gene 3627); assay: BSK_hDFCGF_IP10: BioMAP Diversity Plus: hDFCGF Assay for Interferon-gamma inducible Protein 10 (IP10) Biomarker Activity (AID 2283053); details: primary human foreskin fibroblasts; actives raise or lower the signal
Outline: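 Chemical-treated human skin fibroblasts (primary) were sampled at 24 h for IP-10 by ELISA. Both increases and decreases relative to DMSO were scored.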

[5] = read-out: Urokinase-type plasminogen activator receptor (uPAR), PLAUR (gene 5329); assay: BSK_CASM3C_uPAR: BioMAP Diversity Plus: CASM3C Assay for Urokinase-type plasminogen activator receptor (uPAR) Biomarker Activity (AID 2283054); details: primary human coronary artery smooth muscle cells; actives raise or lower the signal;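 also: cell-surface uPAR protein level quantified by ELISA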
[6] = read-out: Vascular cell adhesion molecule 1 (VCAM1), VCAM1 (gene 7412); assay: BSK_CASM3C_VCAM1: BioMAP Diversity Plus: CASM3C Assay for Vascular cell adhesion molecule 1 (VCAM1) Biomarker Activity (AID 2283055); details: primary human coronary artery smooth muscle cells; actives raise or lower the signal;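 also: VCAM-1 protein level quantified by ELISA on the cells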
[7] = read-out: Collagen III, COL3A1 (gene 1281); assay: BSK_hDFCGF_CollagenIII: BioMAP Diversity Plus: hDFCGF Assay for Collagen III Biomarker Activity (AID 2283056); details: primary human foreskin fibroblasts; actives raise or lower the signal
Outline: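 Human foreskin fibroblast primary cultures sampled 24 h after dosing; Collagen III quantified by ELISA. Signal fitted bidirectionally against DMSO baseline.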

[8] = read-out: Epidermal growth factor receptor (EGFR), EGFR (gene 1956); assay: BSK_hDFCGF_EGFR: BioMAP Diversity Plus: hDFCGF Assay for Epidermal growth factor receptor (EGFR) Biomarker Activity (AID 2283057); details: primary human foreskin fibroblasts; actives raise or lower the signal
Outline: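 Cell-based multiplexed assay in primary human foreskin fibroblasts. EGFR is read by ELISA 24 h after treatment and compared with DMSO controls.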

[9] = read-out: Interleukin-8 (IL8), CXCL8 (gene 3576); assay: BSK_hDFCGF_IL8: BioMAP Diversity Plus: hDFCGF Assay for Interleukin-8 (IL8) Biomarker Activity (AID 2283058); details: primary human foreskin fibroblasts; actives raise or lower the signal
Outline: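 Primary human foreskin fibroblasts (hDFCGF system) dosed with chemical; IL-8 measured by ELISA 24 hours later. Bidirectional curve fitting relative to DMSO baseline; cytotoxicity tracked in parallel cultures by SRB total protein staining.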

[10] = BSK_hDFCGF_Proliferation: Cell Proliferation Assessment in the BioMAP Diversity Plus: hDFCGF Assay (AID 2283059); details: primary human foreskin fibroblasts;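 also: curves fitted for both rise and fall of signal versus DMSO baseline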
Outline: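 Steps: dose primary human dermal fibroblasts (foreskin); […] fix in 10% TCA; stain with 0.1% SRB; read 560 nm; fit gain or loss of signal against DMSO.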

[11] = read-out: TIMP metallopeptidase inhibitor 1 (TIMP1), TIMP1 (gene 7076); assay: BSK_hDFCGF_TIMP1: BioMAP Diversity Plus: hDFCGF Assay for TIMP metallopeptidase inhibitor 1 (TIMP1) Biomarker Activity (AID 2283062); details: primary human foreskin fibroblasts; actives raise or lower the signal
Outline: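 Human foreskin fibroblast primary cultures dosed for 24 h; secreted/surface TIMP-1 quantified by ELISA. Bidirectional curve fitting against DMSO baseline; cytotoxicity tracked in parallel cultures by SRB total-protein staining.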

[12] = read-out: Monokine induced gamma interferon (MIG), CXCL9 (gene 4283); assay: BSK_hDFCGF_MIG: BioMAP Diversity Plus: hDFCGF Assay for Monokine induced gamma interferon (MIG) Biomarker Activity (AID 2283063); details: primary human foreskin fibroblasts; actives raise or lower the signal
Outline: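 MIG/CXCL9 measured by ELISA 24 h after dosing primary human skin fibroblasts. Activity fitted in both directions against DMSO controls. Cytotoxicity was checked in parallel cultures by SRB staining read at 560 nm.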

[13] = read-out: Matrix Metallopeptidase 1 (MMP1), MMP1 (gene 4312); assay: BSK_hDFCGF_MMP1: BioMAP Diversity Plus: hDFCGF Assay for Matrix Metallopeptidase 1 (MMP1) Biomarker Activity (AID 2283064); details: primary human foreskin fibroblasts; actives raise or lower the signal
Outline: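 Human foreskin fibroblasts exposed to chemical for 24 h; MMP1 detected by ELISA, with DMSO as baseline for bidirectional fitting.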

[14] = read-out: Vascular cell adhesion molecule 1 (VCAM1), VCAM1 (gene 7412); assay: BSK_hDFCGF_VCAM1: BioMAP Diversity Plus: hDFCGF Assay for Vascular cell adhesion molecule 1 (VCAM1) Biomarker Activity (AID 2283065); details: primary human foreskin fibroblasts; actives raise or lower the signal;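 as to AC50: VCAM-1 protein level quantified by ELISA after 24 h chemical exposure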
Outline: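 Human foreskin fibroblast primary cells dosed with chemical, VCAM-1 measured by ELISA at 24 h. Bidirectional curve fitting relative to DMSO as negative control/baseline.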

[15] = read-out: Plasminogen activator inhibitor-1 (PAI1), SERPINE1 (gene 5054); assay: BSK_hDFCGF_PAI1: BioMAP Diversity Plus: hDFCGF Assay for Plasminogen activator inhibitor-1 (PAI1) Biomarker Activity (AID 2283066); details: primary human foreskin fibroblasts; actives raise or lower the signal
Outline: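 Human skin fibroblast cultures receive chemical for 24 h before PAI-1 is measured by ELISA; signal changes are fitted bidirectionally against DMSO-treated wells.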

[16] = read-out: Intercellular Adhesion Molecule 1 (ICAM1), ICAM1 (gene 3383); assay: BSK_KF3CT_ICAM1: BioMAP Diversity Plus: KF3CT Assay for Intercellular Adhesion Molecule 1 (ICAM1) Biomarker Activity (AID 2283067); details: primary human keratinocytes with fibroblasts; actives raise or lower the signal
Outline: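 Human keratinocyte–foreskin fibroblast co-culture was treated for 24 h. Cell-surface ICAM-1 was quantified by ELISA, fitted bidirectionally relative to DMSO. Cytotoxicity was checked in parallel cultures by SRB total-protein staining.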

[17] = read-out: Interferon-gamma inducible Protein 10 (IP10), CXCL10 (gene 3627); assay: BSK_KF3CT_IP10: BioMAP Diversity Plus: KF3CT Assay for Interferon-gamma inducible Protein 10 (IP10) Biomarker Activity (AID 2283068); details: primary human keratinocytes with fibroblasts; actives raise or lower the signal
Outline: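 KF3CT co-culture (keratinocytes + foreskin fibroblasts), 24 h compound, IP-10 by ELISA; bidirectional fit vs DMSO baseline.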

[18] = BSK_KF3CT_SRB: Viability Assessment in the BioMAP Diversity Plus: KF3CT Assay (AID 2283069); details: primary human keratinocytes with fibroblasts;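 also: read 24 h after compound addition; fitted for both signal gain and loss against DMSO baseline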
Outline: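 Overt cytotoxicity is assessed as total protein by sulforhodamine B staining in parallel human skin co-cultures at 24 h after dosing. DMSO serves as negative control and baseline.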

Measured: AC50

CCNc1nc(Cl)nc(NCC)n1
inactive: all assays above

CS/C(C)=N/OC(=O)N(C)SN(C)C(=O)O/N=C(\C)SC
inactive: [2] | [3] | [7] | [8] | [9] | [11] | [13] | [14]
active: [1] 31.2 µM | [4] 8.62 µM | [5] 31.5 µM | [6] 30.8 µM | [10] 3.73 µM | [12] 11 µM | [15] 12 µM | [16] 11.1 µM | [17] 12.4 µM | [18] 12.5 µM

CCOC(=O)C(Cl)Cc1cc(-n2nc(C)n(C(F)F)c2=O)c(F)cc1Cl (configuration not stated)
inactive: all assays above

N#Cc1nn(-c2c(Cl)cc(C(F)(F)F)cc2Cl)c(N)c1S(=O)C(F)(F)F (configuration not stated)
active: [1] 24.9 µM | [2] 21.9 µM | [4] 2.24 µM | [6] 23.6 µM | [8] 1.71 µM | [17] 29.1 µM
inactive: all other assays above

Cc1ccc(-c2c(Cl)nc(C#N)n2S(=O)(=O)N(C)C)cc1
active: [4] 6.3 µM | [7] 13.9 µM | [10] 17 µM | [11] 18.3 µM | [14] 4.39 µM | [18] 11.3 µM
inactive: all other assays above

COc1nc(NC(C)C)nc(NC(C)C)n1
inactive: all assays above

CCOP(=S)(OCC)SCn1c(=O)oc2cc(Cl)ccc21
active: [2] 19.9 µM | [7] 20 µM | [10] 15.5 µM | [13] 2.15 µM | [14] 15.6 µM | [15] 13.8 µM | [16] 7.36 µM
inactive: all other assays above

CCOC(=O)CC(SP(=S)(OC)OC)C(=O)OCC (configuration not stated)
inactive: all assays above

CN(C)C(=S)SSC(=S)N(C)C
active: [2] 9.88 µM | [4] 2.74 µM | [6] 11.5 µM | [7] 6.36 µM | [8] 5.9 µM | [9] 7.67 µM | [10] 2.76 µM | [11] 9.76 µM | [12] 3.01 µM | [13] 5.34 µM | [14] 4.12 µM | [15] 5.64 µM | [16] 6.42 µM | [17] 6.1 µM | [18] 7.21 µM
inactive: [1] | [3] | [5]
